RE007 growth inh = less growth of the S. pombe RE007 Vpr strain. S. pombe RE007 Vpr strain, BacTiter-Glo ATP luminescence, 24 h. Potency, µM (titrated, usually from 92.2 µM), without a hit: at the highest dose activity change, negative = less growth, hits mostly inhibitors. hit rate 0.21% among 360,000; active = well fitted falling curve with a large enough effect; inconclusive = small, poorly fitted or top-dose-only effect; inactive = no such curve, though single readings can be large or run the other way; also: nearly all actives have a fitted effect of over 50% in size
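Fission yeast RE007 carrying one integrated HIV-1 vpr copy, seeded at OD 0.01 in PMG+AL medium with 23 nL pinned compound. Grown 24 h at 30 degrees; viability read by BacTiter-Glo luminescence after 5 min.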
FMDV inh = foot and mouth disease virus antiviral activity | FMDV antiviral cell-based qHTS | Potency, µM (series often up to 57.9 µM), inactives show top-dose activity change, negative = inhibition, actives largely listed as inhibitors | hit rate 1.2% among 410,000 | AID 1159524; calls by dose curve; tested in HEK293T cells; also: read-out not given here; nearly all actives have a fitted effect of over 45% in size
HCV inhibitor = blocks hepatitis C virus. Potency, µM (highest dose often 41.8 µM), for inactives: at the highest dose activity change, negative = inhibition, most hits filed as inhibitors. AID 651820. Huh7.5.1 HCVcc-Cre infection, luciferase reporter, 44 h. hit rate 3.4% among 340,000
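HCVcc-Cre virus at an moi near 0.5 was added right after compound to cells cultured 4 h from seeding (1,000 cells/well). Luciferase activity was determined 44 h later, 15 min after substrate addition at RT.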
MARV entry inh = blocks Marburg virus binding to or entry into cells; Marburg virus pseudotyped entry inhibition, cell reporter; Potency, µM (series often up to 37.8 µM), without a hit: at the top dose activity change, negative = inhibition, hits mostly inhibitors; hit rate 1.8% among 300,000; calls by dose curve; tested in HEK293 cells
LASV entry inh = Lassa virus entry inhibition. Lassa virus pseudotype entry inhibition, cell reporter. Potency, µM (series often up to 37.9 µM), without a hit: at the top dose activity change, negative = inhibition, most hits filed as inhibitors. hit rate 1.2% among 300,000; calls by dose curve; tested in HEK293 cells; also: nearly all actives have a fitted effect of over 50% in size
Sm TGR inh = blocks Schistosoma mansoni thioredoxin glutathione reductase | AID 485364 | Potency, µM (doses to about 114 µM), inactives show at the highest dose activity change, negative = inhibition, actives largely listed as inhibitors | purified TGR, DTNB reduction, TNB absorbance 405 nm | hit rate 3% among 360,000; also: nearly all actives have a fitted effect of over 60% in size
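TGR 20 nM + NADPH 100 uM (dispensed conc.), cpd preinc 15 min RT; start with NADPH (500 uM addition) then DTNB (15 mM addition). Kinetic TNB absorbance, 405 nm filter. Four-parameter Hill fit across titration.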
The depositor's hits bear a star; u = inconclusive; x = not tested or not shown; ! = a repeat was not active; [ ] = another dose, or the depositor's remark. Sampled rows, rich in hits. Any-hit rate of the full collection: about 7.2%. Unless noted, calls follow the shape of the dose curve; as a rule, active = well fitted curve in the direction sought with a large enough effect; inconclusive = small, poorly fitted or top-dose-only effect, or another doubt; inactive = no such curve, though single readings can be large; an effect the other way counts as inactive or inconclusive. % is scaled to controls: 0 for no effect and ±100 for the full control effect; potency is read from the fitted curve at half-maximal effect.

SMILES	RE007 growth inh	FMDV inh	HCV inhibitor	MARV entry inh	LASV entry inh	Sm TGR inh
COCCNC(=O)c1c(N)n(Cc2ccco2)c2nc3ccccc3nc12	3.4%	x	-14.2%	-22.0%	1.3%	39.8µM*
Cc1nc2sccn2c(=O)c1S(=O)(=O)N1CCN(c2ccc(F)cc2)CC1	9.3%	-7.8%	-6.1%	x	2.0%[46.1 µM]	-1.9%
CCc1nc2c(OCc3ccc(F)cc3)cccn2c1N(C)C(=O)COc1ccccc1	-18.9%[18.4 µM]	31.6µM*	x	x	x	x
Cc1cccc([C@@H]2C[C@H]3CN(Cc4cccc(Cl)c4)C(=O)[C@]34CCCN24)n1	-9.5%	-12.9%	-9.4%	u	-8.2%[46.1 µM]	28.2µM*
Cc1cccc(C)c1OC[C@H](C)N	x	x	x	-17.7%	x	x
O=C1C(Cl)=C(NCCN2CCOCC2)C(=O)c2ncccc21	x	15.8µM*	x	x	x	x
O=C(C1=C[C@@H](c2csc3ccccc23)C[C@@H](OCCCCO)O1)N1CCN(Cc2ccc3c(c2)OCO3)CC1	2.4%	-25.1%	u	x	x	-10.4%
O=c1[nH]c2ccccc2n1CCCN1CCCCC1	-8.4%	5.5%	5.2%	u	3.1%	-2.1%
CCOC(=O)c1cc2c3ccccc3n(CC)c2nc1N	-4.3%	-9.6%	u	-1.8%	9.0%	15.1%
Cc1ccc(NC(=S)NCCN(C2CCCCC2)C2CCCC2)cc1	-1.3%	14.3%	u	x	x	-1.7%
CC(NCC(=O)Nc1ccccc1C(=O)NC1CC1)c1ccc(Cl)cc1 (configuration not stated)	-3.3%	20µM*	x	x	x	x
COC(=O)[C@@]1(Sc2ccc(C)cc2)CC(=O)N[C@@H]1c1ccc(C(F)(F)F)cc1	3.3%	-1.6%	x	x	x	x
CC(=O)/C(=C\c1ccccc1)CC(=O)O	x	-13.6%	x	x	x	x
O=C(CN1C(=O)c2ccccc2S1(=O)=O)c1ccccc1	6.0%	u	-3.7%	u	3.98µM*	-18.7%
c1ccc(OCCN2CCN(C(c3ccccc3)c3ccccc3)CC2)cc1	17.2%	u	11.2µM*	x	x	2.1%
O=C(CN1C(=O)c2ccccc2S1(=O)=O)c1ccccc1Cl	x	x	x	x	x	-12.5%
Cc1ccc(Cl)cc1N1CCN(C(=O)CN(c2ccccc2)S(=O)(=O)N(C)C)CC1	4.0%	20µM*	u	-0.2%[46.1 µM]	-26.3%	11.3%
COCCCNC(=O)c1c(NC(=O)c2ccccc2Cl)n(Cc2ccccc2)c2nc3ccccc3nc12	-7.3%	-3.3%	13.1%	2.9%	-5.2%	-1.8%
O=C(Cn1nc(-c2ccccc2)nc(Cc2ccccc2)c1=O)Nc1ccc(Cl)cc1	x	-3.3%	x	x	1.9%[46.1 µM]	4.6%
c1cc(OCCN2CC2)ccn1	-5.9%	-0.8%	u	7.08µM*	-24.4%	x
CCN(CC)CCCNC(=O)CN1N=C(c2ccccc2)CCC1=O	x	-16.5%	x	x	u	-1.6%
CC1(C)C(=O)Nc2ccccc2N1C(=O)CSc1nc(-c2ccccc2)cs1	4.0%	15.8µM*	u	u	6.3%	-7.2%
Cc1nc2sccn2c(=O)c1CCN1CCC(=C(c2ccc(F)cc2)c2ccc(F)cc2)CC1	-17.2%[18.4 µM]	-17.7%	3.55µM*!	20µM*	11.6µM*	-3.4%
COc1cccc(CNc2ncnc3sc(C(=O)N4CCOCC4)c(C)c23)c1OC	x	-14.2%	x	x	x	x
COc1ccc(C(CNc2ccc(S(=O)(=O)N3CCN(C)CC3)cc2[N+](=O)[O-])N(C)C)cc1 (configuration not stated)	-3.8%	0.0%	10µM*	u	-2.1%	-1.9%
Cc1ccc(-c2nn(-c3ccccc3)cc2/C=C(\C#N)c2cccc(C#N)c2)o1	-6.6%	-1.6%	u	10.0%	u	50.1µM*
CCc1ccc(-c2cc3c(=O)n(CC(=O)NCCN4CCCCC4C)nc(C)n3n2)cc1 (configuration not stated)	-2.5%	2.9%	11.2µM*	u	16.3%[46.1 µM]	-5.3%
CC(C)[C@@H]1CC[C@@H](C)C[C@@H]1P(=O)(c1ccccc1)c1ccccc1	x	x	x	-29.8%	7.5%	x
CCC[C@H](N[C@@H](CCC)[C@H](O)c1ccccc1)[C@H](O)c1ccccc1	3.2%	-7.5%	0.8%	8.91µM*	-27.8%[46.1 µM]	x
CN(c1ccccc1)c1nc(N)c([N+](=O)[O-])c(Nc2ccccc2)n1	-1.5%	-17.8%	5.62µM*	x	x	23.1%

Screening results deposited in PubChem by National Center for Advancing Translational Sciences (NCATS).
